From PubChem BioAssay (EPA / NIEHS) come the findings set out here.

The nature of assay [1]: ATG_CRE_CIS: Attagene CIS-FACTORIAL HepG2 Assay for human cAMP Responsive Element (CRE) binding protein 3 (AID 2282926). The conditions noted are these: HepG2 CRE cis-reporter, Attagene multiplexed mRNA; actives raise or lower the signal. The gist of the method:
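Induced reporter mRNA from a CRE cis element, measured in HepG2 among many multiplexed units at 24 h. Detection used RT-PCR plus capillary electrophoresis of fluorescent fragments; DMSO served as negative control.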

Assay [2] concerns the target CCAAT/enhancer-binding protein beta (Homo sapiens) (UniProt P17676). Nature of the assay: ATG_C_EBP_CIS: Attagene CIS-FACTORIAL HepG2 Assay for human CCAAT/Enhancer Binding Protein (C/EBP) beta (AID 2282927). As to conditions: HepG2 Attagene cis-factorial transcription factor reporter; actives raise or lower the signal. The gist of the method: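 Changes in reporter mRNA, rather than exogenous chimeric receptor activity, reflect native C/EBP signalling in transfected HepG2 cells dosed for 24 h; transcripts are detected by RT-PCR and capillary electrophoresis.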

Assay [3] in a line: ATG_DR4_LXR_CIS: Attagene CIS-FACTORIAL HepG2 Assay for human Liver X Receptor (LXR), DR4 submotif (AID 2282929). As to conditions: HepG2 Attagene DR4 cis-reporter, mRNA transcription; actives raise or lower the signal. The gist of the method:
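Cells were transfected with multiple reporter transcription units, exposed to chemicals for 24 hours, then lysed for RNA. Reporter mRNA induction was measured by RT-PCR with capillary electrophoresis detection and fitted in both directions relative to DMSO.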

Assay [4] deals with Aryl hydrocarbon receptor (Homo sapiens) (UniProt P35869). Nature of the assay: ATG_Ahr_CIS: Attagene CIS-FACTORIAL HepG2 Assay for human Aryl Hydrocarbon Receptor (Ahr) (AID 2282930). As to conditions: HepG2 AhR cis-factorial reporter transcription; actives raise or lower the signal. The gist of the method:
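HepG2, transient MRTU (cis) transfection, 24 h exposure. RNA → cDNA → PCR → 6-FAM primer extension → HpaI 2 h 37 C → CE. Fit: bidirectional, DMSO baseline.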

The nature of assay [5]: ATG_AP_1_CIS: Attagene CIS-FACTORIAL HepG2 Assay for human Activator Protein 1 (AP-1) (AID 2282931). As to conditions: HepG2 Attagene cis-factorial AP-1 reporter mRNA; actives raise or lower the signal. In short, it runs like this:
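Endogenous transcription-factor activity in human HepG2 liver cells is read through a cis-promoter reporter transcript, sampled 24 h after dosing. Detection uses RT-PCR with capillary electrophoresis; values come from bidirectional fitting relative to DMSO.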

Assay [6] in a line: ATG_AP_2_CIS: Attagene CIS-FACTORIAL HepG2 Assay for human Activator Protein 2 (AP-2) (AID 2282932). The conditions noted are these: HepG2 AP-2 cis-reporter, Attagene transcription factor profiling; actives raise or lower the signal. The gist of the method:
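Transiently transfected HepG2 cells are exposed to chemical for 24 h. Reporter transcripts are then measured as fluorescence following RT-PCR and capillary separation, and gain- or loss-of-signal is fitted relative to DMSO.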

Assay [7] in a line: ATG_BRE_CIS: Attagene CIS-FACTORIAL HepG2 Assay for human Bone Morphogenetic Protein (BMP) Response Element (BRE) (AID 2282933). As to conditions: HepG2 BMP response element reporter, Attagene transcription factor profiling; actives raise or lower the signal. In short, it runs like this: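 Transient MRTU transfection of human HepG2 liver cells; 24 h compound treatment; total RNA isolated, reverse-transcribed, PCR-amplified, 6-FAM labelled, HpaI-cut, capillary electrophoresis. DMSO = negative control/baseline, bidirectional fit.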

Assay [8] deals with Retinoic acid receptor alpha (Homo sapiens) (UniProt P10276). Nature of the assay: ATG_DR5_RAR_CIS: Attagene CIS-FACTORIAL HepG2 Assay for human Retinoic Acid Receptor Alpha (RARE), DR5 submotif (AID 2282934). As to conditions: HepG2 Attagene cis-factorial RARE DR5 reporter, mRNA; actives raise or lower the signal. In short, it runs like this: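 HepG2, transient cis-reporter transfection, 24 h exposure. mRNA readout: RT-PCR, FAM label, HpaI cut, capillary electrophoresis. DMSO baseline, gain/loss fitting.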

The target of assay [9] is Transcription factor E2F1 (Homo sapiens) (UniProt Q01094). Nature of the assay: ATG_E2F_CIS: Attagene CIS-FACTORIAL HepG2 Assay for human E2F Transcription Factor 1 (AID 2282935). The conditions noted are these: HepG2 Attagene cis-reporter, E2F reporter RNA transcripts; actives raise or lower the signal. The gist of the method: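 Fluorescent RT-PCR products, digested with HpaI for 2 h at 37 C, are separated by capillary electrophoresis. Source RNA comes from transfected HepG2 cultures treated for 24 h.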

The nature of assay [10]: ATG_E_Box_CIS: Attagene CIS-FACTORIAL HepG2 Assay for human Enhancer Box (E-box) (AID 2282936). As to conditions: HepG2 E-box cis-reporter transcription, actives raise or lower the signal. The gist of the method:
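Fluorescent reporter fragments separated by capillary electrophoresis gave the signal; mRNA came from HepG2 cells transfected with cis-element reporters and treated 24 h. Curves fitted bidirectionally relative to DMSO controls.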

Assay [11] is described as follows: ATG_M_61_CIS: Attagene CIS-FACTORIAL HepG2 Assay for M61 Transcription Factor (Internal Marker) (AID 2282937). As to conditions: HepG2 Attagene CIS-FACTORIAL M61 internal marker reporter; actives raise or lower the signal. In short, it runs like this: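 Cells were transfected with reporter units under cis-regulatory promoters, treated with chemicals for 24 h, then lysed for RNA. Reporter transcripts were quantified by RT-PCR and capillary electrophoresis, and activity was fitted bidirectionally against DMSO.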

Assay [12] in a line: ATG_M_19_CIS: Attagene CIS-FACTORIAL HepG2 Assay for M19 Transcription Factor (Internal Marker) (AID 2282939). As to conditions: HepG2 Attagene CIS-FACTORIAL M19 internal marker reporter; actives raise or lower the signal. In short, it runs like this: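 Transfect HepG2 with MRTU reporter library → dose chemical, 24 h → isolate total RNA, reverse-transcribe with oligo(dT) → PCR, 6-FAM label, HpaI cut (2 h, 37 C) → capillary electrophoresis. Bidirectional fit vs DMSO.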

Assay [13] in a line: ATG_ERE_CIS: Attagene CIS-FACTORIAL HepG2 Assay for Estrogen Response Element (ERE) (AID 2282940). The conditions noted are these: HepG2 ERE cis-reporter, Attagene RNA transcript; actives raise or lower the signal. In short, it runs like this:
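Transient MRTU transfection of human HepG2; cis-element promoters; 24 h dosing; total RNA → RT (oligo dT) → PCR → 6-FAM primer extension → HpaI digest → CE fluorescence. Bidirectional fit, DMSO baseline.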

Assay [14] can be described thus: ATG_Ets_CIS: Attagene CIS-FACTORIAL HepG2 Assay for human Erythroblast Transformation Specific (ETS) (AID 2282941). The conditions noted are these: HepG2 ETS cis-reporter transcription, actives raise or lower the signal. In short, it runs like this: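 Bidirectional fit versus DMSO of reporter mRNA signal, detected by RT-PCR and capillary electrophoresis in HepG2 cells transiently transfected with cis-element reporters and dosed 24 h.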

For assay [15], the target named is Hepatocyte nuclear factor 3-beta (Homo sapiens) (UniProt Q9Y261). Nature of the assay: ATG_FoxA2_CIS: Attagene CIS-FACTORIAL HepG2 Assay for human Forkhead box A2 (FOXA2) (AID 2282942). As to conditions: HepG2 cis-reporter transcription factor activity, 24 h; actives raise or lower the signal. The gist of the method: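 Endogenous transcription factor activity was read in HepG2 cells carrying transiently transfected cis-promoter reporter units. After 24 h dosing, reporter mRNA was quantified by RT-PCR and capillary electrophoresis, and values fitted bidirectionally versus DMSO.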

A short description of assay [16]: ATG_FoxO_CIS: Attagene CIS-FACTORIAL HepG2 Assay for human Forkhead box O (FoxO) (AID 2282943). As to conditions: HepG2 Attagene cis-reporter, FoxO element, mRNA; actives raise or lower the signal. The gist of the method: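 Human hepatoma HepG2 cells carry transiently introduced reporter transcription units controlled by cis promoter elements. Chemical treatment lasted 24 h, and mRNA signal was compared with DMSO.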

The nature of assay [17]: ATG_GLI_CIS: Attagene CIS-FACTORIAL HepG2 Assay for human Zinc Finger Protein GLI1 (AID 2282945). As to conditions: HepG2, Attagene cis-factorial reporter mRNA, GLI element; actives raise or lower the signal. In short, it runs like this: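 Bidirectional curve fits relative to DMSO, using reporter mRNA levels from RT-PCR plus capillary electrophoresis. Cells were HepG2 transiently carrying cis-regulated reporter constructs, harvested 24 h after dosing.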

The nature of assay [18]: ATG_CMV_CIS: Attagene CIS-FACTORIAL HepG2 Assay for human CMV (Internal Marker) (AID 2282928).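 Also: endpoint acts as a background internal control marker rather than a target.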 As to conditions: HepG2 CMV promoter reporter, transcription factor profiling; actives raise or lower the signal. The gist of the method:
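Reporter transcripts from transfected HepG2 cells are isolated after 24 h of chemical dosing, reverse-transcribed and amplified. Fragments labeled with 6-FAM are cut with HpaI and quantified by capillary electrophoresis; DMSO defines baseline.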

Assay [19] is described as follows: ATG_EGR_CIS: Attagene CIS-FACTORIAL HepG2 Assay for human Early Growth Response 1 (EGR1) (AID 2282938). The conditions noted are these: HepG2 Attagene CIS-FACTORIAL EGR reporter mRNA; actives raise or lower the signal. The gist of the method: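 Endogenous TF activity in HepG2 liver cells was gauged through cis-promoter reporter constructs transiently transfected. After 24 h dosing, reporter mRNA was quantified by RT-PCR and capillary electrophoresis, and curves fitted in both directions versus DMSO.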

A short description of assay [20]: ATG_GATA_CIS: Attagene CIS-FACTORIAL HepG2 Assay for human GATA Binding Protein (AID 2282944). As to conditions: HepG2 GATA cis-element reporter, Attagene multiplex mRNA; actives raise or lower the signal. In short, it runs like this:
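Transient MRTU transfection, HepG2, 24 h compound exposure. Total RNA → oligo(dT) RT → PCR → 6-FAM primer extension → HpaI cut → CE. Bidirectional fit vs DMSO.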

Active and inactive are the calls of the source. The calls were made as follows: active = hit-call score of the fitted dose curve at least 0.9, where 1 is the maximum; inactive = score below 0.9.

As a reminder, the AC50 is the concentration at which the activity in the assay is half-maximal.

Transcription factor E2F1 (Homo sapiens), sequence (Q01094 whole entry, looked up): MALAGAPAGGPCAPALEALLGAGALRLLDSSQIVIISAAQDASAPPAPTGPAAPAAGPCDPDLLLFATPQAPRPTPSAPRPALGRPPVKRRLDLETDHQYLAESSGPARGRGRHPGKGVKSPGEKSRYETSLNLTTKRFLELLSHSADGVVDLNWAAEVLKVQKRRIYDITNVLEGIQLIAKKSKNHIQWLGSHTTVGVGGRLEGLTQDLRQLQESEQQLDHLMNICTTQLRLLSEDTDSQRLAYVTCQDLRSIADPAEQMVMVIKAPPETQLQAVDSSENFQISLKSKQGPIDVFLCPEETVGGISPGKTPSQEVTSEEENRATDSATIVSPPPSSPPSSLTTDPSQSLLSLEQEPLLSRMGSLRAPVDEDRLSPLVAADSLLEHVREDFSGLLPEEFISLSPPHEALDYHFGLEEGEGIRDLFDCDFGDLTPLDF
Retinoic acid receptor alpha (Homo sapiens), sequence (P10276 whole entry, looked up): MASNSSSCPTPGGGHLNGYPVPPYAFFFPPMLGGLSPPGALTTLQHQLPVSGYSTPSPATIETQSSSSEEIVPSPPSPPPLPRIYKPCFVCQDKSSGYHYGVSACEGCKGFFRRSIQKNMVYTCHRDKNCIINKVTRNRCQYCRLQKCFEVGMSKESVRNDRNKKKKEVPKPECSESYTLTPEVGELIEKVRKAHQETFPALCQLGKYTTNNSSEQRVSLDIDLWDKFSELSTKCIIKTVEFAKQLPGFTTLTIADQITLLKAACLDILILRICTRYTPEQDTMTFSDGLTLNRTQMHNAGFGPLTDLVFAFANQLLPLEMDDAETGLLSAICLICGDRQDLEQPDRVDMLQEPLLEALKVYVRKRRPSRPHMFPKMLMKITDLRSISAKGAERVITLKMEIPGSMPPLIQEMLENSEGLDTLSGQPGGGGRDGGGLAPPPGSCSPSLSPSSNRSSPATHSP
Hepatocyte nuclear factor 3-beta (Homo sapiens), sequence (Q9Y261 whole entry, looked up): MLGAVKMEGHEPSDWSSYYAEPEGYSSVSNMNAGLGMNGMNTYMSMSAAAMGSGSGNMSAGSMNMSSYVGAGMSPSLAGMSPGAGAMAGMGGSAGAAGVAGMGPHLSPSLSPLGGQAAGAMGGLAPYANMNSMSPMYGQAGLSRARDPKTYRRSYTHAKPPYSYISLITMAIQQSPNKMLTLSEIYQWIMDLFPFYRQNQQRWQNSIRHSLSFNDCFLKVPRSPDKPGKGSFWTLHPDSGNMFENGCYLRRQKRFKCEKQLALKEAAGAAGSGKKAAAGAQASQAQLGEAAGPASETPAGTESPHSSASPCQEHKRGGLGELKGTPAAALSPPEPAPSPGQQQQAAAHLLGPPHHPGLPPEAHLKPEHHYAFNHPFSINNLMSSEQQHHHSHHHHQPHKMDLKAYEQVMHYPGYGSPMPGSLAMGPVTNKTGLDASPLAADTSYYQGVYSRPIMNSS
CCAAT/enhancer-binding protein beta (Homo sapiens), sequence (P17676 whole entry, looked up): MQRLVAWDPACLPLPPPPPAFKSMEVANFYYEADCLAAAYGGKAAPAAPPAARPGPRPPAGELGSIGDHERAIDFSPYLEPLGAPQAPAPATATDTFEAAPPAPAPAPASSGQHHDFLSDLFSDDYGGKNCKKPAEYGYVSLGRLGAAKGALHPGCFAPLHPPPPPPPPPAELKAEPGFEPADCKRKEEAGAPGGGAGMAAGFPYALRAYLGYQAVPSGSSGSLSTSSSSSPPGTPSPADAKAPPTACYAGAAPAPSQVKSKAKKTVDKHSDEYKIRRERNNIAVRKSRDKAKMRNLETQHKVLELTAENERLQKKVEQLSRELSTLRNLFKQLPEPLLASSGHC
Aryl hydrocarbon receptor (Homo sapiens), sequence (P35869 whole entry, looked up): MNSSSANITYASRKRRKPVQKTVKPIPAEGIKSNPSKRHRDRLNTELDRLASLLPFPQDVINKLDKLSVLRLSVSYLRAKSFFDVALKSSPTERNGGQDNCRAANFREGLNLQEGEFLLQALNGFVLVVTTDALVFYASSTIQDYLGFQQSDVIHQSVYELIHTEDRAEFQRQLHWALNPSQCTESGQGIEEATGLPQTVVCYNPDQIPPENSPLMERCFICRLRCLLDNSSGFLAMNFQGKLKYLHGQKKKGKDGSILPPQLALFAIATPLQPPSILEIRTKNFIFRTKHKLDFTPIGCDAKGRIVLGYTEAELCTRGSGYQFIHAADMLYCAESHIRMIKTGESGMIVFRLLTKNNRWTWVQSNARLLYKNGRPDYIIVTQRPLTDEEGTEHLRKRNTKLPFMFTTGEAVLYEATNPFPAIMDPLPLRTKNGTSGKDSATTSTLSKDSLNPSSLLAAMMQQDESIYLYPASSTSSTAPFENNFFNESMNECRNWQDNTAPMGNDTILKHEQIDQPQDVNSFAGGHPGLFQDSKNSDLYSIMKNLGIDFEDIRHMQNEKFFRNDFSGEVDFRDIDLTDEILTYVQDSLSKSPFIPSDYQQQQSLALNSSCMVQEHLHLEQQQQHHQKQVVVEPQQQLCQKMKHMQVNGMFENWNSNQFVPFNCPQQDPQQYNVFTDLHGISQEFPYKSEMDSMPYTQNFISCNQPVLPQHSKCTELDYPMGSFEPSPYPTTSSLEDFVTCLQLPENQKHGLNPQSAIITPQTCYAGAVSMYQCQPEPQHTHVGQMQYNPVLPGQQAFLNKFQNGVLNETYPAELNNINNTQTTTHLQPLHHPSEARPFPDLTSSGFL

Consider `O=C1C(N(CO)C(=O)NCO)N(CO)C(=O)N1CO` (configuration not stated), for which the compound was classed as inactive in assay [1], in assay [2], in [3], in assay [4], in assay [5] and in [6]. The result in assay [7], in assay [8], in assay [9], in assay [10], in [11] and in assay [12] was inactive. For the same compound, the result in [13], in [14], in [15], in assay [16] and in [17] was inactive.

On to `CCCCCCCCCCCCCCCC[N+](C)(C)CC`, for which the compound was called inactive in [1], in [2], in assay [7], in assay [8], in assay [11] and in [19]. The outcome in assay [12], in assay [13], in [14], in assay [15], in assay [16] and in assay [20] was inactive. The outcome in [17] was inactive. Also, the half-maximal activity concentration (AC50) is 8.84 µM (active) in assay [18]; 16.3 µM (active) in assay [5]; 12.6 µM (active) in [6]; 5.48 µM (active) in [9]; 13.5 µM (active) in assay [10].

As to `COCCOCCOCCOCCOC`, the call in assay [1], in assay [2], in assay [3], in assay [5], in [6] and in assay [7] was inactive. In addition, the call in [8], in assay [9], in assay [10], in assay [11], in assay [12] and in assay [13] was inactive. Moreover, the result in [14], in [20] and in assay [17] was inactive.

As to `O=Cc1ccc(CO)o1`, the compound was classed as inactive in [1], in [2], in assay [3], in assay [4], in assay [5] and in [6]. Also, the outcome in [7], in assay [8], in assay [9], in assay [10], in [11] and in assay [19] was inactive. In addition, the compound was classed as inactive in assay [12], in assay [13], in assay [14], in assay [15], in assay [16] and in assay [20]. Besides, in assay [17], the result was inactive.

Regarding `C(=CC=Nc1ccccc1)C=CNc1ccccc1`, the compound was classed as inactive in assay [1], in assay [2], in assay [3], in assay [6], in [7] and in assay [8]. In addition, the compound was classed as inactive in assay [9], in assay [10], in [11], in assay [19], in assay [12] and in assay [13]. Besides, the compound was classed as inactive in [14], in [15], in assay [16], in assay [20] and in assay [17]. Further, the AC50 in [4] was 10.1 µM (active); in assay [5] it was 100 µM (active).

On to `CN(C)CCCN(C)C`, for which the compound was classed as inactive in assay [1], in [2], in assay [3], in assay [4], in assay [5] and in assay [6]. Further, the result in [7], in [8], in assay [9], in assay [10], in assay [11] and in assay [12] was inactive. Further, the call in [13], in [14], in assay [15], in assay [16], in assay [20] and in [17] was inactive.

For the compound `COC(=O)c1cc(Cl)ccc1[N+](=O)[O-]`, the compound was classed as inactive in assay [1], in [2], in [3], in assay [5], in [6] and in assay [7]. For the same compound, the compound was classed as inactive in assay [9], in [11], in assay [19], in [12], in assay [13] and in assay [14]. Besides, the compound was called inactive in [15], in assay [16], in assay [20] and in [17].
